Assay results from article PMC4552634, “A New Set of Chemical Starting Points with Plasmodium falciparum Transmission-Blocking Potential for Antimalarial Drug Discovery” (PLoS ONE, 2015).
Read-outs that look alike come from different tables or passages of the source. Screen size: about 13,000 compounds; about 3,200 (25%) showed an effect of 50% or more. The list shows a part of the results.

System: P. falciparum stage V gametocytes
Parameters: BacTiter-Glo ATP luminescence viability of purified stage V gametocytes in 384-well plates, per cent inhibition versus DMSO
Conditions: 48 h, 5 µM, inhibitor

SMILES	% Inhibition	% Inhibition (% Inhibition)
NCC1(c2nc(-c3ccc(Cl)c(O)c3)c(-c3ccncc3)[nH]2)CCCCC1 [TCMDC-141154]	57.41%	
CCCCCCCN1CC[C@@H](CCCc2ccnc3ccc(OCCC4CCNCC4)cc23)[C@@H](CC)C1 [TCMDC-139819]	116.4%	
Cc1cc2cc(NC(=O)Nc3ccnc4ccccc34)ccc2n1C [TCMDC-139291]	-17.26%	
Cc1cc(CNCCCCCCNCc2cccc([N+](=O)[O-])c2)ccc1O [TCMDC-140413]	32.63%	
CN1CCCN(Cc2cccc(-c3ccc(NC(=O)c4ccc(Cl)cc4)cc3)c2)CC1 [TCMDC-132667]	81.69%	
COc1cc(C=CC(=O)N2CCC(CN3CCC(c4c[nH]c5ccccc45)CC3)CC2)ccc1O [TCMDC-139913]	-95.05%	
CN1CCN(c2cc(-c3ccncc3)nc(-c3cccnc3)n2)CC1 [TCMDC-125596]	38.53%	
CC(=O)N(Cc1ccc(CC(C)NCCc2cccc(Cl)c2)cc1)Cc1ccc(CC(C)NCCc2cccc(Cl)c2)cc1 (stereo not drawn) [TCMDC-139678]	112.1%	
O=C(NCc1ccc(F)cc1)Nc1ccc(-c2cccc(-c3nc4ccc(C(F)(F)F)cc4[nH]3)c2)cc1 [TCMDC-133298]	-50.83%	
COc1cc2ncnc(Nc3ccc4nc(-c5ccccc5)[nH]c4c3)c2cc1OC [TCMDC-137191]	-26.1%	
COc1cc2c(cc1O)[C@@H]1[C@H](O)[C@@H](O)C=C3CCN(C2)[C@H]31 [TCMDC-132036]	63.23%	
O=C(c1ccccc1F)N(Cc1ccc(Cl)cc1)c1ccccn1 [TCMDC-124909]	-19.06%	
CC1(C)C2C=C(CN3CCC(NC(=O)Nc4ccc(Cl)c(Cl)c4)CC3)C1CC2 (stereo not drawn) [TCMDC-135871]	38.53%	
COc1ccc(Cn2c(N3CCN(S(=O)(=O)c4ccc(OC)cc4)CC3)nc3c2c(=O)n(CC2CC2)c(=O)n3CC2CC2)cc1 [TCMDC-138935]	-17.86%	
CCCCCCNC(=O)C1Cc2c([nH]c3cc(Cl)ccc23)C2(CCN(Cc3ccccc3)CC2)N1 (stereo not drawn) [TCMDC-141296]	89.1%	
CCCCC(NCC)c1ccc(OCCOc2ccc(C(CCCC)NCC)cc2)cc1 (stereo not drawn) [TCMDC-137612]	115.6%	
COc1ccc(CNc2nccc3ccc(-c4ccc(N)nc4)cc23)cc1 [TCMDC-133418]	62.64%	
CC(C)NC[C@@H](O)[C@H](Cc1ccccc1)NC(=O)c1cc2c3c(c1)c(C(C)C)cn3CCS(=O)(=O)N2C [TCMDC-135532]	49.45%	
Cc1cccc2[nH]c(-c3ccc(-c4ccc(CNCc5ccc(CN)cc5)cc4)cc3)nc12 [TCMDC-132813]	65.29%	
C#C[C@H]1O[C@@H](n2cnc3c(Nc4cc(Br)cc(C(F)(F)F)c4)ncnc32)[C@H](O)[C@@H]1O [TCMDC-135185]	10.32%	
CN1CCC(NCc2ccc(-c3ccc(S(=O)(=O)NCc4ccccc4)s3)cc2)CC1 [TCMDC-132231]	68.61%	
CSc1cccc(NC(=O)c2cc3ccccc3oc2=O)c1 [TCMDC-123616]	19.07%	
Cc1cc(NC(=O)c2coc3cc(F)c(N4CC(C)N(C)C(C)C4)cc23)ccc1-n1ccnc1 (stereo not drawn) [TCMDC-141394]	18.23%	

SMILES	% Inhibition	% Inhibition (% Inhibition)
Cc1cc(N)cc2[nH]c(-c3ccc(N)cc3)nc12 [TCMDC-124391]	-6.074%	
CCCN1CCC(c2c[nH]c3ccc(NC(=O)Nc4cccc(Cl)c4Cl)cc23)CC1 [TCMDC-139182]	-83.82%	
Cc1ccc(C(=O)Nc2ccnc(N(C)C3CCN(Cc4cccc(O)c4)CC3)c2)cn1 [TCMDC-134967]	-0.6383%	
CCOc1cc(C)ccc1N1CCN(CCN2CCC(NC(=O)c3ccc(-c4ccc(C#N)cc4)cc3)CC2)CC1 [TCMDC-138866]	88.4%	
CCOc1cc(C(=O)NCCN(C(C)C)C(C)C)ccc1-c1nc2ccc(Cl)cc2[nH]1 [TCMDC-140910]	18.37%	
O=c1cc(NCCCNCc2cccc3c2OC(F)(F)O3)[nH]c2ccccc12 [TCMDC-139425]	-37.26%	
CCN1CCC(N(Cc2ccc(-c3ccc(C(F)(F)F)cc3)cc2)C(=O)CCCCn2c(CCc3cccc(F)c3F)nc(=O)c3ccccc32)CC1 [TCMDC-141321]	85.03%	
O=C(Cn1c(SCc2cccc(F)c2F)cc(=O)c2ccccc21)N(CCCn1ccnc1)Cc1ccc(-c2ccc(C(F)(F)F)cc2)cc1 [TCMDC-141467]	68.26%	
COc1cc2c(cc1C(F)(F)F)N(C(=O)Nc1cc(F)cc(-c3cccnn3)c1)CC2 [TCMDC-139045]	-0.3523%	
COc1cc(C(=O)NCCCN2CCN(c3cccc(Cl)c3)CC2)ccc1-c1nc2cc(Cl)c(F)cc2[nH]1 [TCMDC-140095]	-11.24%	
CC(=O)Nc1ccc2[nH]cc(C3CCN(CCC4CCN(C(=O)/C=C/c5ccc(Cl)c(Cl)c5)CC4)CC3)c2c1 [TCMDC-139854]	30.15%	
O=C(CCc1cnc[nH]1)Nc1cccc(-c2ccc(-c3nc4ccc(F)cc4[nH]3)cc2)c1 [TCMDC-132154]	23.15%	
CC1(C)N=C(N)N=C(N)N1CCc1ccccc1 [TCMDC-125516]	9.542%	
CC1CC(C)CN(CC(O)CNC(=O)Nc2ccc(Br)cc2)C1 (stereo not drawn) [TCMDC-134636]	5.991%	
O=C(/C=C/c1ccc(C(F)(F)F)cc1)NC1CCC(CN2CCC(c3c[nH]c4ccccc34)CC2)CC1 (stereo not drawn) [TCMDC-139758]		96.79%
COc1ccc(-c2nc3c4cc(I)ccc4c4ccccc4c3[nH]2)cc1 [TCMDC-124198]	-15.52%	
COc1ccccc1Nc1nc(C)cc(NCc2ccc(-n3ccnc3)cc2)n1 [TCMDC-133452]	11.88%	
C=CCn1c(SCC(=O)Nc2cc(C)ccc2OC)nc2sc(C)cc2c1=O [TCMDC-123737]	-0.9433%	
CCc1c[nH]c2c(N3CCCCC3=O)cc(C(=O)N[C@@H](Cc3ccccc3)[C@H](O)CNCc3cccc(OC)c3)cc12 [TCMDC-134156]	3.442%	
COc1ccc(-c2nc(NC(=O)CS(=O)(=O)c3ccccc3)sc2C)cc1 [TCMDC-123525]	48.52%	
O=C(NC1CCC(N2CCC(Cc3ccc(F)cc3)CC2)CC1)c1cc2ccccc2[nH]1 (stereo not drawn) [TCMDC-132894]	45.26%	
O=C(O)C(F)(F)F.c1cc(CNCC2CCCO2)cc(-c2ccc(-c3nc4ccccc4[nH]3)s2)c1 (stereo not drawn) [TCMDC-133107]	-4.99%	
COc1cc(Cc2cnc(N)nc2N)cc(OCCCCC2NC(=O)NC2=O)c1OC (stereo not drawn) [TCMDC-137299]	4.359%	

SMILES	% Inhibition	% Inhibition (% Inhibition)
NC1CCCN(Cc2ccc(-c3cccc(-c4nc5ccc(F)cc5[nH]4)c3)cc2)C1 (stereo not drawn) [TCMDC-133840]	68.96%	
Cc1cccc(CC(N)=NCCCCCCN=C(N)Cc2cccc(C)c2)c1 [TCMDC-138135]	-14.49%	
CCCc1c(C(=O)NC2CCC(CN3CCC(c4c[nH]c5ccccc45)CC3)CC2)cnn1-c1ccc(Cl)cc1 (stereo not drawn) [TCMDC-140261]	29.96%	
CN(CCCNCc1ccc2ccccc2c1)CCCNCc1ccc2ccccc2c1 [TCMDC-137908]	106.3%	
O=C1CCCC1Sc1nc2ccccc2c(=O)n1-c1ccc(Cl)c(Cl)c1 (stereo not drawn) [TCMDC-125029]	-36.37%	
Cc1noc(-c2ccc(O)cc2O)c1-c1ccc2c(c1)OCCCO2 [TCMDC-124197]	16%	
COc1ccc2c(c1)c(C1CCN(CCCCNC(=O)c3ccc(-c4ccc(C(F)(F)F)cc4)cc3)CC1)cn2C(C)C [TCMDC-138801]	16.06%	
Cc1ccc(-n2[nH]c(C)c(N=Nc3cccc(-c4cccc(NC(=O)OC(C)(C)C)c4)c3O)c2=O)cc1C [TCMDC-141045]	81.95%	
CCN1CCN(c2cc(C)c3cc(NC(=O)c4ccc([N+](=O)[O-])c(C)c4)ccc3n2)CC1 [TCMDC-125576]	24.57%	
O=S(=O)(NC1CCN(c2ccnc3cc(Cl)ccc23)C1)c1ccc(F)cc1 (stereo not drawn) [TCMDC-133654]	5.841%	
O=C(/C=C/c1ccc(C(F)(F)F)cc1)NC1CCC(CN2CCC(c3c[nH]c4ccccc34)CC2)CC1 (stereo not drawn) [TCMDC-139768]		87.3%
COCCCNC(=O)c1ccc(O)c(-c2cc(Cl)cc(Cl)c2)c1 [TCMDC-140158]	-17.86%	
CC[C@H](C)CNC(=O)c1ccnc(-c2ccc(CN3CCC(N4CCCC4)CC3)cc2)c1 [TCMDC-134250]	36.18%	
CCOc1c(N2CCN(CCCCNC(=O)c3ccc(NC(=O)c4ccc(Cl)cc4)cc3)CC2)ccc2ccccc12 [TCMDC-138522]	6.305%	
NC1=NC2(CCCC2)N(c2ccc(Cl)cc2)C(N)=N1 [TCMDC-137719]	0.5076%	
CC(C)N1CCCN(C(=O)C2CCN(c3ccc(C(=O)N4CCCC4)cn3)CC2)CC1 [TCMDC-135636]	39.57%	
O=c1cc(NCCCNCc2cc(Br)ccc2F)[nH]c2ccccc12 [TCMDC-139424]	-33.84%	
O=C1Nc2cccc3c2C1(CCCCN1CC=C(c2c[nH]c4ncccc24)CC1)CCC3 (stereo not drawn) [TCMDC-140506]	-6.886%	
CC(C)(C)OC(=O)n1cc(C2CCN(CCCC34CCCc5cccc(c53)NC4=O)CC2)c2ccncc21 (stereo not drawn) [TCMDC-140392]	2.693%	
CN1CCC[C@H]1COc1ccc(CN2CC[C@H](NC(=O)c3ccc(Cl)c(Cl)c3)C2)cc1Br [TCMDC-140285]	31.25%	
COc1ccccc1C1CCN(C2CCC(NC(=O)/C=C/c3ccc(C(F)(F)F)cc3F)CC2)CC1 (stereo not drawn) [TCMDC-133486]	-41.82%	
O=C(Nc1cccc(-c2nn3ncccc3c2-c2ccnc(Nc3cccc(-c4cnco4)c3)n2)c1)c1c(F)cccc1F [TCMDC-135550]	-49.22%	
O=C(Nc1cn(-c2ccc(OCc3cccc(F)c3)c(Cl)c2)c2ncncc12)c1ccncc1 [TCMDC-135377]	-11.19%	
